In PubChem BioAssay AID2284059 (EPA ToxCast):
Calls of active or inactive are those of the source. The calls were made as follows: active = hit-call score of the fitted dose curve at least 0.9, where 1 is the maximum; inactive = score below 0.9.

biological target: CYP2E1, CYP2E1 (gene 1571) (UniProt P05181); test: ERF_FR_ADME_hCYP2E1: Eurofins (ERF) CYP450-related Enzyme Activity (ADME) Assay for CYP2E1
Description: ERF_FR_ADME_hCYP2E1 is a biochemical, single-readout assay that uses extracted gene-proteins in a cell-free assay. Measurements were taken 0.16 hour after chemical dosing in a 96-well plate. See CYP2E1 inhibition (recombinant, EC substrate).ERF_FR_ADME_hCYP2E1 is an assay component calculated from the ERF_FR_ADME_hCYP2E1 assay. It is designed to measure enzyme activity using a type of enzyme reporter as detected by peak area response of 6-hydroxychlorzoxazone with HPLC-MS/MS technology.Data from the assay component ERF_FR_ADME_hCYP2E1 was analyzed at the assay endpoint, ERF_FR_ADME_hCYP2E1, in the positive analysis fitting direction relative to acetonitrile as the negative control and baseline of activity. Using a type of enzyme reporter, loss-of-signal activity can be used to understand changes in enzymatic activity as they relate to gene CYP2E1. To generalize the intended target to other relatable targets, this assay endpoint is annotated to the cyp intended target family, where the subfamily is steroidogenesis-related.
Assay is performed using 20 uM chlorzoxazone, cells are pre-incubated for 5 minutes, and then 10 minutes incubation with NADPH at 37C.

CYP2E1, CYP2E1 (gene 1571), sequence (P05181 whole entry, looked up): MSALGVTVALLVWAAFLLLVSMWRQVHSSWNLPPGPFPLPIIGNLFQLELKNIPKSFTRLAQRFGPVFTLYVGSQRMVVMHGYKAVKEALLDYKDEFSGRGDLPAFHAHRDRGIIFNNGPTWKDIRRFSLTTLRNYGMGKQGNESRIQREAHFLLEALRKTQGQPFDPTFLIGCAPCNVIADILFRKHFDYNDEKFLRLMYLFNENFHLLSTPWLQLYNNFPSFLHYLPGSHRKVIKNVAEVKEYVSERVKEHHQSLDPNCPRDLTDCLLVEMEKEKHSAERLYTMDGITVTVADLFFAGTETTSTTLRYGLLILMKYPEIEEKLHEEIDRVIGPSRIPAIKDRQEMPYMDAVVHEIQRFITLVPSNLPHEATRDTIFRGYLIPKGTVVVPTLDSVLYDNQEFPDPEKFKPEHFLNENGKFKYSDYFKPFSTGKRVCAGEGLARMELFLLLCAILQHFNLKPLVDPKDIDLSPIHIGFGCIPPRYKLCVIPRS

AC50, active:
O=C(/C=C/c1ccc(O)cc1)CC(=O)/C=C/c1ccc(O)cc1 1.15 µM
COc1cc(/C=C/C(=O)CC(=O)/C=C/c2ccc(O)c(OC)c2)ccc1O 1.08 µM
COc1cc(CCC(=O)CC(=O)CCc2ccc(O)c(OC)c2)ccc1O 1.24 µM
